# Laboratory results reported in the supplement of paper PMC8728848.
# The full list was thinned out, with the strongest signals kept by preference.
# How the values were obtained:
# Assay in all cases: glycan array binding signal (z-score within array); higher = stronger binding
# Details in all cases: glycan notation: IUPAC condensed, linker removed
# [1] = molecular target: Fuc(a1-2)[GalNAc(a1-3)]Gal(b1-4)GlcNAc(b1-6)GalNAc
# Summary of the method: (§1)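 The Consortium for Functional Glycomics database supplied 3228 glycan arrays, of which those lacking an available protein sequence were dropped. The binding signal, a within-array Z-score, was averaged across arrays of the same protein sequence and across linkers. Negative scores can be read as non-binding.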
# Fuc(a1-3)GlcNAc = molecular target: Fuc(a1-3)GlcNAc
# Summary of the method: as §1
# [2] = molecular target: Fuc(a1-3)[Gal(b1-4)]Glc6S
# Summary of the method: as §1
# [3] = molecular target: Gal(a1-3)Gal(b1-3)GlcNAc(b1-3)GalNAc
# Summary of the method: as §1
# [4] = molecular target: Gal(a1-3)Gal(b1-4)GlcNAc(b1-6)GalNAc
# Summary of the method: as §1
# [5] = molecular target: Gal(a1-3)Gal(b1-4)[Fuc(a1-3)]GlcNAc(b1-2)Man(a1-3)[Gal(a1-3)Gal(b1-4)[Fuc(a1-3)]GlcNAc(b1-2)Man(a1-6)]Man(b1-4)GlcNAc(b1-4)GlcNAc
# Summary of the method: as §1
# Gal(a1-3)GalNAc = molecular target: Gal(a1-3)GalNAc
# Summary of the method: as §1
# Gal(b1-3)Gal(b1-4)GlcNAc = molecular target: Gal(b1-3)Gal(b1-4)GlcNAc
# Summary of the method: as §1
# [6] = molecular target: Gal(b1-3)GalNAc(a1-3)[Fuc(a1-2)]Gal(b1-4)Glc
# Summary of the method: as §1
# [7] = molecular target: Gal(b1-3)GlcNAc(b1-2)[Gal(b1-3)GlcNAc(b1-6)]Man(a1-6)[Gal(b1-3)GlcNAc(b1-2)Man(a1-3)]Man(b1-4)GlcNAc(b1-4)GlcNAc
# Summary of the method: as §1
# [8] = molecular target: Gal(b1-3)GlcNAc(b1-3)GalNAc
# Summary of the method: as §1
# [9] = molecular target: Gal(b1-4)GalNAc(a1-3)[Fuc(a1-2)]Gal(b1-4)GlcNAc
# Summary of the method: as §1
# Gal(b1-4)GlcNAc(b1-2)Man = molecular target: Gal(b1-4)GlcNAc(b1-2)Man
# Summary of the method: as §1
# [10] = molecular target: Gal(b1-4)GlcNAc(b1-2)Man(a1-3)[Gal(b1-4)GlcNAc(b1-2)Man(a1-6)]Man(b1-4)GlcNAc(b1-4)[Fuc(a1-6)]GlcNAc
# Summary of the method: as §1
# [11] = molecular target: Gal(b1-4)GlcNAc(b1-2)Man(a1-6)Man(b1-4)GlcNAc(b1-4)GlcNAc
# Summary of the method: as §1
# [12] = molecular target: Gal(b1-4)GlcNAc(b1-3)Gal(b1-4)Glc
# Summary of the method: as §1
# [13] = molecular target: Gal(b1-4)GlcNAc(b1-3)Gal(b1-4)GlcNAc(b1-2)Man(a1-3)[Gal(b1-4)GlcNAc(b1-3)Gal(b1-4)GlcNAc(b1-2)Man(a1-6)]Man(b1-4)GlcNAc(b1-4)GlcNAc
# Summary of the method: as §1
# [14] = molecular target: Gal(b1-4)GlcNAc(b1-3)Gal(b1-4)GlcNAc(b1-2)Man(a1-3)[Gal(b1-4)GlcNAc(b1-3)Gal(b1-4)GlcNAc(b1-2)Man(a1-6)]Man(b1-4)GlcNAc(b1-4)[Fuc(a1-6)]GlcNAc
# Summary of the method: as §1
# [15] = molecular target: Gal(b1-4)GlcNAc(b1-3)Gal(b1-4)GlcNAc(b1-3)Gal(b1-4)GlcNAc(b1-2)Man(a1-3)[Gal(b1-4)GlcNAc(b1-3)Gal(b1-4)GlcNAc(b1-3)Gal(b1-4)GlcNAc(b1-2)Man(a1-6)]Man(b1-4)GlcNAc(b1-4)GlcNAc
# Summary of the method: as §1
# [16] = molecular target: Gal(b1-4)GlcNAc(b1-3)Gal(b1-4)GlcNAc(b1-3)[Gal(b1-4)GlcNAc(b1-3)Gal(b1-4)GlcNAc(b1-6)]GalNAc
# Summary of the method: as §1
# [17] = molecular target: Gal(b1-4)GlcNAc(b1-3)Gal(b1-4)GlcNAc(b1-6)[Gal(b1-3)]GalNAc
# Summary of the method: as §1
# [18] = molecular target: Gal(b1-4)GlcNAc(b1-3)[Fuc(a1-3)GlcNAc(b1-6)]Gal(b1-4)Glc
# Summary of the method: as §1
# Gal6S(b1-3)GlcNAc = molecular target: Gal6S(b1-3)GlcNAc
# Summary of the method: as §1
# Glc(a1-4)Glc = molecular target: Glc(a1-4)Glc
# Summary of the method: as §1
# [19] = molecular target: GlcA3S(b1-3)Gal(b1-4)GlcNAc(b1-2)Man
# Summary of the method: as §1
# [20] = molecular target: GlcNAc(b1-3)Gal(b1-4)GlcNAc(b1-3)Gal(b1-4)GlcNAc(b1-2)Man(a1-3)[GlcNAc(b1-3)Gal(b1-4)GlcNAc(b1-3)Gal(b1-4)GlcNAc(b1-2)Man(a1-6)]Man(b1-4)GlcNAc(b1-4)GlcNAc
# Summary of the method: as §1
# [21] = molecular target: GlcNAc(b1-3)Gal(b1-4)GlcNAc(b1-3)Gal(b1-4)GlcNAc(b1-3)Gal(b1-4)GlcNAc(b1-2)[GlcNAc(b1-3)Gal(b1-4)GlcNAc(b1-3)Gal(b1-4)GlcNAc(b1-3)Gal(b1-4)GlcNAc(b1-6)]Man(a1-6)[GlcNAc(b1-3)Gal(b1-4)GlcNAc(b1-3)Gal(b1-4)GlcNAc(b1-3)Gal(b1-4)GlcNAc(b1-2)Man(a1-3)]Man(b1-4)GlcNAc(b1-4)[Fuc(a1-6)]GlcNAc
# Summary of the method: as §1
# Kdn(a2-3)Gal(b1-4)Glc = molecular target: Kdn(a2-3)Gal(b1-4)Glc
# Summary of the method: as §1
# [22] = molecular target: Man(a1-3)[Man(a1-6)]Man(a1-6)[Man(a1-2)Man(a1-3)]Man(b1-4)GlcNAc(b1-4)GlcNAc
# Summary of the method: as §1
# [23] = molecular target: Neu5Ac(a2-3)Gal(b1-3)GlcNAc(b1-2)Man(a1-3)[GlcNAc(b1-4)][Neu5Ac(a2-3)Gal(b1-3)GlcNAc(b1-2)Man(a1-6)]Man(b1-4)GlcNAc(b1-4)GlcNAc
# Summary of the method: as §1
# [24] = molecular target: Neu5Ac(a2-3)Gal(b1-3)[GlcNAc(b1-6)]GalNAc
# Summary of the method: as §1
# [25] = molecular target: Neu5Ac(a2-3)Gal(b1-4)GlcNAc(b1-2)Man(a1-3)[Neu5Ac(a2-6)Gal(b1-4)GlcNAc(b1-2)Man(a1-6)]Man(b1-4)GlcNAc(b1-4)GlcNAc
# Summary of the method: as §1
# [26] = molecular target: Neu5Ac(a2-3)Gal(b1-4)GlcNAc(b1-3)Gal(b1-4)GlcNAc(b1-2)Man(a1-3)[Neu5Ac(a2-3)Gal(b1-4)GlcNAc(b1-3)Gal(b1-4)GlcNAc(b1-2)Man(a1-6)]Man(b1-4)GlcNAc(b1-4)GlcNAc
# Summary of the method: as §1
# [27] = molecular target: Neu5Ac(a2-3)Gal(b1-4)GlcNAc(b1-3)Gal(b1-4)GlcNAc(b1-3)Gal(b1-4)GlcNAc(b1-2)Man(a1-3)[Neu5Ac(a2-3)Gal(b1-4)GlcNAc(b1-3)Gal(b1-4)GlcNAc(b1-3)Gal(b1-4)GlcNAc(b1-2)Man(a1-6)]GalNAc
# Summary of the method: as §1
# [28] = molecular target: Neu5Ac(a2-3)Gal(b1-4)GlcNAc(b1-3)[Neu5Ac(a2-3)Gal(b1-4)GlcNAc(b1-6)]GalNAc
# Summary of the method: as §1
# [29] = molecular target: Neu5Ac(a2-3)Gal(b1-4)GlcNAc(b1-6)[Gal(b1-3)]GalNAc
# Summary of the method: as §1
# [30] = molecular target: Neu5Ac(a2-3)Gal(b1-4)GlcNAc6S
# Summary of the method: as §1
# [31] = molecular target: Neu5Ac(a2-3)[GalNAc(b1-4)]Gal(b1-4)GlcNAc
# Summary of the method: as §1
# [32] = molecular target: Neu5Ac(a2-6)Gal(b1-4)GlcNAc(b1-3)Gal(b1-4)GlcNAc(b1-3)Gal(b1-4)GlcNAc(b1-2)Man(a1-3)[Neu5Ac(a2-6)Gal(b1-4)GlcNAc(b1-3)Gal(b1-4)GlcNAc(b1-3)Gal(b1-4)GlcNAc(b1-2)Man(a1-6)]GalNAc
# Summary of the method: as §1
# [33] = molecular target: Neu5Ac(a2-6)Gal(b1-4)GlcNAc(b1-3)Gal(b1-4)GlcNAc(b1-3)[Neu5Ac(a2-6)Gal(b1-4)GlcNAc(b1-3)Gal(b1-4)GlcNAc(b1-6)]GalNAc
# Summary of the method: as §1
# [34] = molecular target: Neu5Ac(a2-6)Gal(b1-4)GlcNAc(b1-3)Gal(b1-4)[Fuc(a1-3)]GlcNAc(b1-3)Gal(b1-4)[Fuc(a1-3)]GlcNAc
# Summary of the method: as §1
# [35] = molecular target: Neu5Ac(a2-8)Neu5Ac(a2-3)Gal(b1-4)Glc
# Summary of the method: as §1
# [36] = molecular target: Neu5Gc(a2-3)Gal(b1-4)GlcNAc(b1-3)Gal(b1-4)GlcNAc(b1-2)Man(a1-3)[Neu5Gc(a2-3)Gal(b1-4)GlcNAc(b1-3)Gal(b1-4)GlcNAc(b1-2)Man(a1-6)]Man(b1-4)GlcNAc(b1-4)GlcNAc
# Summary of the method: as §1
# [37] = molecular target: Neu5Gc(a2-3)Gal(b1-4)[Fuc(a1-3)]GlcNAc
# Summary of the method: as §1
# [38] = molecular target: Neu5Gc(a2-6)Gal(b1-4)GlcNAc
# Summary of the method: as §1
binder,measurement,setting,value
ACA (Amaranthus caudatus) (protein) MAGLPVIMCLKSNNNQKYLRYQSDNIQQYGLLQFSADKILDPLAQFEVEPSKTYDGLVHIKSRYTNKYLVRWSPNHYWITASANEPDENKSNWACTLFKPLYVEEGNMKKVRLLHVQLGHYTQNYTVGGSFVSYLFAESSQIDTGSKDVFHVIDWKSIFQFPKRYVTFKGNNGKYLGVITINQLPCLQFGYDNLNDPKVAHEMFVTSNGTICIKSTYMNKFWRLSTDDWILVDGNDPRETNEAAALFRSDVHDFNVISLLNMQKTWFIKRFTSGKPGFINCMNAATQNVDETAILEIIELGSNN,glycan array binding signal (z-score),[1],-0.116
same,glycan array binding signal (z-score),Fuc(a1-3)GlcNAc,-0.103
same,glycan array binding signal (z-score),[2],0.058
same,glycan array binding signal (z-score),[3],-0.395
same,glycan array binding signal (z-score),[4],-0.246
same,glycan array binding signal (z-score),[5],-0.878
same,glycan array binding signal (z-score),Gal(a1-3)GalNAc,0.156
same,glycan array binding signal (z-score),Gal(b1-3)Gal(b1-4)GlcNAc,0.13
same,glycan array binding signal (z-score),[6],-0.399
same,glycan array binding signal (z-score),[7],-0.184
same,glycan array binding signal (z-score),[8],0.052
same,glycan array binding signal (z-score),[9],-0.471
same,glycan array binding signal (z-score),Gal(b1-4)GlcNAc(b1-2)Man,-0.376
same,glycan array binding signal (z-score),[10],0.193
same,glycan array binding signal (z-score),[11],-0.378
same,glycan array binding signal (z-score),[12],-0.12
same,glycan array binding signal (z-score),[13],4.74
same,glycan array binding signal (z-score),[14],3.63
same,glycan array binding signal (z-score),[15],5.84
same,glycan array binding signal (z-score),[16],5.24
same,glycan array binding signal (z-score),[17],3.84
same,glycan array binding signal (z-score),[18],0.71
same,glycan array binding signal (z-score),Gal6S(b1-3)GlcNAc,-0.469
same,glycan array binding signal (z-score),Glc(a1-4)Glc,0.351
same,glycan array binding signal (z-score),[19],-0.456
same,glycan array binding signal (z-score),[20],3.43
same,glycan array binding signal (z-score),[21],0.586
same,glycan array binding signal (z-score),Kdn(a2-3)Gal(b1-4)Glc,-0.204
same,glycan array binding signal (z-score),[22],6.44
same,glycan array binding signal (z-score),[23],-0.413
same,glycan array binding signal (z-score),[24],-0.266
same,glycan array binding signal (z-score),[25],-0.42
same,glycan array binding signal (z-score),[26],3.13
same,glycan array binding signal (z-score),[27],9.87
same,glycan array binding signal (z-score),[28],0.132
same,glycan array binding signal (z-score),[29],0.029
same,glycan array binding signal (z-score),[30],-0.219
same,glycan array binding signal (z-score),[31],-0.069
same,glycan array binding signal (z-score),[32],3.17
same,glycan array binding signal (z-score),[33],4.69
same,glycan array binding signal (z-score),[34],0.326
same,glycan array binding signal (z-score),[35],-0.424
same,glycan array binding signal (z-score),[36],1.25
same,glycan array binding signal (z-score),[37],-0.167
same,glycan array binding signal (z-score),[38],-0.372
